Screen size: about 420,000 compounds; about 50,000 (12%) were called active. Entries that show only a call come without a potency. Not shown: some 26% with an inconclusive outcome. The call rests on the fitted dose curve; in most records, active means well fitted inhibition curve with a large enough effect; inconclusive means small, poorly fitted or top-dose-only effect; inactive means flat fitted curve, though single readings scatter. For the sample, actives were picked, then their nearest neighbours and some compounds at random.
Assay: qHTS for Inhibitors of human tyrosyl-DNA phosphodiesterase 1 (TDP1): qHTS in cells in presence of CPT; further: nearly all actives have a fitted effect of over 55% in size
Conditions: chicken DT40 Tdp1-/-;hTDP1 cells + 20 nM CPT, ATP luminescence, 48 h; series mostly up to 46.2 µM
Outline: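 Chicken DT40 Tdp1-/- cells stably complemented with human TDP1 were seeded at 400 cells/well in medium containing 20 nM camptothecin, exposed to pin-transferred compounds, and grown at 37 °C for at least 48 hr. Viability was read as ATP luminescence.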
Potency means the concentration at half of the fitted maximal effect.

Compound | Potency
COc1ccccc1OCC(=O)Nc1nnc2n1CCS2 | inactive
Cc1ccccc1C(=O)Nc1ccccc1NC(=O)c1ccccc1C | inactive
CCCCNC(=O)CSc1nccn1Cc1ccccc1 | inactive
CCCC(=O)n1nc(NCc2ccc(OC)cc2)nc1NCc1ccc(OC)cc1 | inactive
CCN(CC)S(=O)(=O)c1ccc(NC(=O)c2cnc(C)cn2)cc1 | inactive
Cc1cccc(Cn2cnc3c(N)c(C)c(C)cc32)c1 | inactive
Cc1ccc2c(cnn2C(=O)CCC(=O)NC2CCCC2)c1 | inactive
O=C(Oc1cccnc1)c1cc2ccccc2oc1=O | inactive
CC(C)(C)NC(=O)CN1CCC(NC(=O)C23CC4CC(CC(C4)C2)C3)CC1 | inactive
O=c1[nH]c2cc(Br)ccc2n2cccc12 | inactive
CN(c1ccc(OCC(=O)O)cc1)S(=O)(=O)c1ccc2ccccc2c1 | inactive
O=C(Nc1ccc(OC(F)(F)F)cc1)c1cc2c(=O)n3ccccc3nc2s1 | inactive
CC(=O)N[C@H]1[C@H]([C@H](O)[C@H](O)CO)OC(C(=O)O)=C[C@@H]1O | inactive
COc1cc2c(cc1O)C(SC)=NC(C)(C)C2 | 25.9 µM (active)
COc1cc(C(=O)Nc2ccc(OCc3cc(=O)n4ccc(C)cc4n3)cc2)cc(OC)c1OC | inactive
CC(C)Cn1c(=O)c2ccccc2n2c(CCC(=O)N3CCN(c4cccc(Cl)c4)CC3)nnc12 | 10.3 µM (active)
CCOC(=O)N1CCC(NC(=O)c2cnn(-c3cccc(C)c3)c2C2CCN(C(=O)OC(C)(C)C)CC2)CC1 | 23.1 µM (active)
COc1cc(-c2cc3n(C)c(C)c(CCC(=O)Nc4ccc(F)cc4)c(=O)n3n2)cc(OC)c1OC | inactive
CCOCCCNC(=O)C(NC(=O)CNC(=O)c1ccccc1)c1ccc(OC)cc1 (stereo not drawn) | inactive
Cc1ccccc1NC(=O)Cn1cc(C(=O)C2CC2)c2ccccc21 | inactive
O=[N+]([O-])c1ccc(S(=O)(=O)Nc2cccc(-c3ccc(N4CCCC4)nn3)c2)cc1 | inactive
Cc1ccc2oc(=O)c3cnn(CC(=O)N4CCN(c5cccc(Cl)c5)CC4)c3c2c1 | inactive
COc1ccc(CN2C(=O)C(CC(=O)NC3CCCCC3)CC(C(=O)N3CCOCC3)=C2C)cc1 (stereo not drawn) | inactive
CCOC(=O)CSc1nnc(NC(=O)C2CC(=O)N(c3ccc(F)cc3)C2)s1 (stereo not drawn) | inactive
CN(C)/C=C(\C#N)C(=O)c1cccnc1Oc1cccc(F)c1 | inactive
COc1ccc(C(=O)NCc2nnc(SCC(=O)Nc3cccc(OC)c3)o2)cc1 | inactive
C=CCn1c(COc2cccc3cccnc23)nnc1SCC(=O)OC | inactive
Cc1ccc(NC(=O)CN2C(=O)NC(C)(c3ccc(Cl)cc3)C2=O)c(Br)c1 (stereo not drawn) | inactive

Reference: PubChem BioAssay AID686979 (National Center for Advancing Translational Sciences (NCATS), 2013)
